In PubChem BioAssay (EPA / NIEHS) one finds outcome and AC50 data, which are given here for 40 compounds.

Activity calls are given as the source filed them. The calls were made as follows: active = hit-call score of the fitted dose curve at least 0.9, where 1 is the maximum; inactive = score below 0.9.

Read-out in the test: Transforming Growth Factor (TGFB1), TGFB1 (gene 7040)
The test is described as follows: LTEA_HepaRG_TGFB1: Life Technologies and Expression Analysis (LTEA) Assay for Transforming Growth Factor (TGFB1) Transporter using HepaRG (AID 2283533). Conditions: mRNA level, 48 h; actives raise or lower the signal. As for the experimental part:
LTEA_HepaRG is a cell based, multiplexed-readout assay that uses HepaRG, a human liver cell line, with measurements taken at 48 hours after chemical dosing on a 96-well plate.LTEA_HepaRG_TGFB1 is one of 102 assay component(s) measured in the LTEA HepaRG cell culture assay. It is a marker of Cell proliferation, survival, death.Data from the assay component LTEA_HepaRG_TGFB1 was analyzed into 1 endpoint. This assay endpoint, LTEA_HepaRG_TGFB1, was analyzed with bidirectional fitting relative to DMSO as the negative control and baseline of activity. Using a type of inducible reporter, measures of mRNA induction for gain or loss-of-signal activity can be used to understand regulation of transcription factor activity. To generalize the intended target to other relatable targets, this assay endpoint is annotated to the growth factor intended target family, where the subfamily is transforming growth factor beta.
A total of 1060 chemcials from the ToxCast library were tested in eight-point concentration-response experiments. Cell culture and cytotoxicity assays were conducted at Thermo Fisher Scientific's Custom Services facility (Madison, WI). A single lot of human HepaRG cells (Thermo Fisher Scientific, Frederick, MD) was used for the cell culture experiments. 96-well format collagen type I coated plates of human HepaRG cells were prepared using established methods. Briefly, cryopreserved HepaRG cells were thawed, plated at a density of approximately 100,000 cells/well in HepaRG Thaw, Plate, and General Purpose media (HPRG770, Thermo Fisher Scientific), and incubated for 48 hours. 0.5% DMSO was selected as vehicle control to balance the requisite need of DMSO in HepaRG cultures to maintain differentiation (for example, baseline metabolism, proportions of hepatocytes vs. cholangiocytes), while enabling further hepatic receptor pathway activation (for example, PXR and CAR) in response to chemical exposure. 48 hours after plating, the culture medium was replaced with HepaRG Serum-Free Incudtion Media. Cells were exposed to each test chemical in duplicate and maintained in CO2 incubators for another 48 hours. Chemical plates were thawed to room temperature and 200x concentrations of treatment groups were prepared. 8-point conentration-reponse curves were made with the highest exposure at 100 uM, followed by half-log dilutions, all in 0.5% DMSO. Each test plate contained variouse controls, induction positive controls (1mM phenobarbital), cytotoxicity positive controls ([…] aflatoxin B1), vehicle controls (0.5% DMSO), and total lysis controls (0.5% DMSO). Cell morphology images were taken using an Essen IncuCyte FLR automated microscope, with six 96-well plates imaged in about 24 minutes. Images were captured and exported and JPEG files. Spent culture media was transfered to black-well plates for the LDH assay, and remaining media was sorted at -80 C for later use. Cells were treated with RLT buffer and frozen until shipped for gene expression analysis. Total RNA was isolated from the cell suspension in 75 uL of Buffer RLT (Qiagen, Germantown, MD 20874) by Quintiles/Expression Analysis (Durham, NC) using a custom isolation procedure. Total RNA from each plate well was transferred to a preamplification plate. Fluidigm's 96.96 Dynamic ArrayTM (Fluidigm, Amsterdam, the Netherlands) technology was used for gene expression analyses by quantitative reverse transcription polymerase chain reaction (qRT-PCR, performed by Quintiles/Expression Analysis, Durham, NC)89. Standard TaqManTM Assays (Applied Biosystems/ThermoFisher Scientific, Foster City, CA) were used to assess the expression of 93 genes selected based on their selectivity and sensitivity to important hepatic receptors known to be modulated by environmental chemicals; importance in human hepatocyte functionality; and hepatotoxicity. […]
As for `O=C1CCCO1`, the compound was called inactive.
For `N#CC(Br)Br`, the outcome was inactive.
As to `CC(C)(C)OOC(=O)c1ccccc1`, the call was inactive.
The same measure, in the same setting: then `CCCCCCCCn1sccc1=O`, with “inactive”.
Same read-out and setting: then `O=P(OCCCl)(OCCCl)OCCCl`, with “inactive”.
On the same count and under the same terms, the result for `CC(C)N(Cc1ccccc1)C(=O)C(C)(C)C` reads “inactive”.
As to `Nc1ccc(Cl)cc1N`, the concentration at half-maximal activity (AC50) is 12.9 µM (active).
On to `OCCCBr`, for which the compound was classed as inactive.
Regarding `Nc1cc(Cl)cc(C(=O)O)c1Cl`, the outcome was inactive.
Take `c1ccc(N=Nc2ccccc2)cc1`: the compound was classed as inactive.
Turning to `O=Cc1ccco1`, the result was inactive.
On to `Cn1cc(-c2ccccc2)c(=O)c(-c2cccc(C(F)(F)F)c2)c1`, for which the compound was called inactive.
Same read-out and setting: the result for `[Cl-].[Cl-].[Hg+2]` reads “inactive”.
Take `Nc1ccc(Oc2ccc(N)cc2)cc1`: the result was inactive.
In the case of `CCCSC(=O)N(CCC)CCC`, the call was inactive.
As to `C[C@]12C=CC3=C4CCC(=O)C=C4CC[C@H]3[C@@H]1CC[C@@H]2O`, the result was inactive.
Still for that read-out and setting: the result for `CC(C)(C)OOC(C)(C)CCC(C)(C)OOC(C)(C)C` reads “inactive”; that for `CN(C)[C@@H]1C(=O)C(C(N)=O)=C(O)[C@@]2(O)C(=O)C3=C(O)c4c(O)cccc4[C@@](C)(O)[C@H]3C[C@@H]12`, “inactive”.
The same measure, in the same setting: then `CC(C)(O)c1cnn2c(-c3ccc(F)c(-c4c(F)cccc4C#N)c3)cnc2n1`, with “inactive”.
`CCN(CC)N=O`: the compound was called inactive.
Still for that read-out and setting: then `C[N+](C)(C)CC1CO1` (stereo not given), with “inactive”; and `c1ccc2c(c1)-c1cccc3cccc-2c13`, with “inactive”.
On the same count and under the same terms, the result for `CCN(CC)CCO` reads “inactive”.
As to `C1=Cc2cccc3cccc1c23`, the compound was classed as inactive.
The same measure, in the same setting: then `COC(=O)Nc1nc2ccccc2[nH]1`, with “inactive”.
For the compound `CN(C)c1ccccc1`, the result was inactive.
`Oc1ccc2ccc3cccc4ccc1c2c34`: the compound was classed as inactive.
As to `Nc1ccc([N+](=O)[O-])cc1`, the compound was called inactive.
Take `Brc1ccc(Oc2ccccc2)cc1`: the compound was called inactive.
On to `Oc1ccccc1Cl`, for which the outcome was inactive.
As to `CCC(C)c1ccc(O)cc1` (stereo not given), the compound was called inactive.
In the case of `ClC1=C(Cl)[C@]2(Cl)[C@H]3[C@H]([C@@H]4C=C[C@H]3C4)[C@@]1(Cl)C2(Cl)Cl`, the compound was classed as inactive.
Consider `CCNS(=O)(=O)C(F)(F)C(F)(F)C(F)(F)C(F)(F)C(F)(F)C(F)(F)C(F)(F)C(F)(F)F`, for which the call was inactive.
Regarding `N#CC(Br)(Br)C(N)=O`, the call was inactive.
On to `C=CCc1ccc2c(c1)OCO2`, for which the compound was called inactive.
Consider `CCCCC(CC)COC(=O)c1ccc(C(=O)OCC(CC)CCCC)c(C(=O)OCC(CC)CCCC)c1` (stereo not given), for which the compound was classed as inactive.
In the case of `Cc1ccc(N=C=O)cc1N=C=O`, the result was inactive.
The same measure, in the same setting: then `OCCOCCO`, with “inactive”; and `OCCCl`, with “inactive”.
For `c1ccc2c(c1)oc1ccccc12`, the compound was called inactive.
